Assay [1] can be described thus: ATG_NFI_CIS: Attagene CIS-FACTORIAL HepG2 Assay for human Nuclear Factor I (NFI) (AID 2282989). To be noted: HepG2 cis-regulatory reporter, NFI response element transcription; actives raise or lower the signal. A digest of the protocol: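 Read-out: reporter mRNA via RT-PCR plus capillary electrophoresis with fluorescence detection. Transiently transfected HepG2 (endogenous TF activity on cis promoters), 24 h compound exposure; gain or loss of signal fitted against DMSO.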

For assay [2], the target named is Myc proto-oncogene protein (Homo sapiens) (UniProt P01106). Briefly: ATG_Myc_CIS: Attagene CIS-FACTORIAL HepG2 Assay for human Myelocytomatosis (Myc) Proto-Oncogene Transcription Factor (AID 2282990). The following applies: HepG2, Attagene cis-reporter transcription factor activity; actives raise or lower the signal. Put shortly:
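After 24 h chemical treatment of HepG2 cells carrying multiplexed cis-regulated reporter constructs, reporter transcripts quantified by RT-PCR and capillary electrophoresis of fluorescent fragments. Gain or loss fitted against DMSO baseline.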

Assay [3] in a line: ATG_NRF2_ARE_CIS: Attagene CIS-FACTORIAL HepG2 Assay for human Nuclear Factor Erythroid 2 Related Factor 2 (NFR2) response to Antioxidant Response Elements (ARE) (AID 2282992).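 As to AC50: reporter mRNA level measured by RT-PCR and capillary electrophoresis fluorescence.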 The following applies: HepG2 Attagene ARE/NRF2 reporter, transcription factor activity; actives raise or lower the signal. A digest of the protocol:
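Transient MRTU transfection of HepG2; 24 h compound exposure; TriZol RNA, RT with oligo(dT), PCR, 6-FAM primer extension, HpaI cut, CE. Bidirectional fit vs DMSO.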

Assay [4] can be described thus: ATG_Oct_MLP_CIS: Attagene CIS-FACTORIAL HepG2 Assay for human Octamer-Binding Transcription Factor (Oct) (AID 2282993). To be noted: HepG2 Attagene cis-factorial Oct reporter, mRNA; actives raise or lower the signal. A digest of the protocol:
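Read-out: reporter mRNA via RT-PCR plus capillary electrophoresis of 6-FAM-labelled fragments. Transiently transfected HepG2, 24 h exposure, endogenous TF activity on cis elements. Gain or loss of signal fitted relative to DMSO.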

In assay [5] the target is Cellular tumor antigen p53 (Homo sapiens) (UniProt P04637). Briefly: ATG_p53_CIS: Attagene CIS-FACTORIAL HepG2 Assay for human p53 Transcription Factor (AID 2282994). To be noted: HepG2 p53 cis-element reporter, Attagene mRNA; actives raise or lower the signal. Put shortly:
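HepG2, transient MRTU transfection (cis promoter elements, endogenous TFs); 24 h dosing; RNA isolation, RT-PCR, 6-FAM primer extension, HpaI digest, CE fluorescence; bidirectional fit vs DMSO.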

The target in assay [6] is human Peroxisome Proliferator-activated Receptor alpha (PPARa), PPARA (gene 5465) (UniProt Q07869). Briefly: ATG_PPARa_TRANS: Attagene TRANS-FACTORIAL HepG2 Assay for human Peroxisome Proliferator-activated Receptor alpha (PPARa) (AID 2283001; active = hit-call score of the fitted dose curve at least 0.9, where 1 is the maximum). Put shortly: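 Read-out is fluorescence of reporter cDNA fragments resolved by capillary electrophoresis after RT-PCR. Human HepG2 liver cells carried transfected PPARa-Gal4 chimera and GAL4-UAS reporter units, treated 24 h; activity scored as increase over DMSO.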
human Peroxisome Proliferator-activated Receptor alpha (PPARa), PPARA (gene 5465), sequence (Q07869 whole entry, looked up, the tested form may be a part): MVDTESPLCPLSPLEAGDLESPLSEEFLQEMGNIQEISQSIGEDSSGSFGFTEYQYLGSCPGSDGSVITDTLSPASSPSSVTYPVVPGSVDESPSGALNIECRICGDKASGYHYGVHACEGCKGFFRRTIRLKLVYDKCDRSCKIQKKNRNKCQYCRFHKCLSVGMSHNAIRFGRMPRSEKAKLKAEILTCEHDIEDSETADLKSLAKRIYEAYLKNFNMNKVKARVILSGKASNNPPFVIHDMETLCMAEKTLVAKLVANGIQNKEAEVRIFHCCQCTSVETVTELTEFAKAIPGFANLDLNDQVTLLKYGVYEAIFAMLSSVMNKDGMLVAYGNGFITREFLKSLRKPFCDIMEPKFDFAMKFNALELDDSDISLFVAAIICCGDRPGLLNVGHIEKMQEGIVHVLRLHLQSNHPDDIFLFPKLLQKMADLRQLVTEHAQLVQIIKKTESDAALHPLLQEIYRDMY

Assay [7] concerns the target Peroxisome proliferator-activated receptor gamma (Homo sapiens) (UniProt P37231). Briefly: ATG_PPARg_TRANS: Attagene TRANS-FACTORIAL HepG2 Assay for human Peroxisome Proliferator-activated Receptor-gamma (PPARg) (AID 2283007; active = hit-call score of the fitted dose curve at least 0.9, where 1 is the maximum). A digest of the protocol: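 Chimeric NR-Gal4 transactivation is measured in transiently transfected HepG2 cells by reporter mRNA induction at 24 h. Detection uses RT-PCR with fluorescent labelling and capillary electrophoresis; DMSO defines baseline.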

The target of assay [8] is Nuclear receptor subfamily 1 group I member 2 (Homo sapiens) (UniProt O75469). Nature of the assay: ATG_PXR_TRANS: Attagene TRANS-FACTORIAL HepG2 Assay for human Pregnane X Receptor (PXR) (AID 2283008; active = hit-call score of the fitted dose curve at least 0.9, where 1 is the maximum). A digest of the protocol:
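Read-out is fluorescence of labelled reporter cDNA fragments separated by capillary electrophoresis after RT-PCR and HpaI digestion. Source: HepG2 cells carrying PXR-GAL4/UAS reporter constructs, treated 24 h; activity fitted upward relative to DMSO.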

Assay [9] deals with human RAR-related Orphan Receptor gamma (RORg), RORC (gene 6097) (UniProt P51449). Briefly: ATG_RORg_TRANS: Attagene TRANS-FACTORIAL HepG2 Assay for human RAR-related Orphan Receptor gamma (RORg) (AID 2283011; active = hit-call score of the fitted dose curve at least 0.9, where 1 is the maximum). A digest of the protocol: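 First, HepG2 liver cells were transfected with GAL4-UAS-driven reporter constructs and the RORg-Gal4 fusion. Next, they were treated with chemical for 24 h. Finally, reporter mRNA was quantified by RT-PCR and capillary electrophoresis, with upward activity fitted against DMSO.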
human RAR-related Orphan Receptor gamma (RORg), RORC (gene 6097), sequence (P51449 whole entry, looked up, the tested form may be a part): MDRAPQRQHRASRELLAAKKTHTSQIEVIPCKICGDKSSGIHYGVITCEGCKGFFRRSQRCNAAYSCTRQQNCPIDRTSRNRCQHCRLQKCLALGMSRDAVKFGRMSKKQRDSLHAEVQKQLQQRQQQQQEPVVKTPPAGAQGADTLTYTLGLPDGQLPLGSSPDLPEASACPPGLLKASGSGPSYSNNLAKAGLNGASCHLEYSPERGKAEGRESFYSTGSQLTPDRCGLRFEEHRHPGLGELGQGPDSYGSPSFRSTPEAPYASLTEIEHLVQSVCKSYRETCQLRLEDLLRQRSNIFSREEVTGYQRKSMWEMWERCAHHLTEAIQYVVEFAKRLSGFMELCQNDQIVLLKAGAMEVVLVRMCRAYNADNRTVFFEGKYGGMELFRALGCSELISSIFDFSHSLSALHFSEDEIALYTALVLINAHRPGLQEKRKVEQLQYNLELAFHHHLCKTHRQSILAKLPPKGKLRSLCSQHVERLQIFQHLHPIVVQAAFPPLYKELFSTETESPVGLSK

The nature of assay [10]: BSK_3C_uPAR: BioMAP Diversity Plus: 3C Assay for Urokinase-type plasminogen activator receptor (uPAR) Biomarker Activity (AID 2282998). The following applies: BioMAP 3C HUVEC, uPAR biomarker ELISA; actives raise or lower the signal. Put shortly: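 HUVEC primary cells; 24 h post-dose; uPAR by ELISA; gain or loss of signal fitted bidirectionally vs DMSO baseline.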
(ELISA stands for enzyme-linked immunosorbent assay.)

A short description of assay [11]: BSK_3C_VCAM1: BioMAP Diversity Plus: 3C Assay for Vascular cell adhesion molecule 1 (VCAM1) Biomarker Activity (AID 2282999). To be noted: BioMAP 3C HUVEC, VCAM1 ELISA, cytokine-stimulated; actives raise or lower the signal. Put shortly: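 Endothelial cells from human umbilical vein are treated with test chemical. At 24 h, VCAM-1 is measured by ELISA, and responses in either direction are fitted relative to DMSO.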

Assay [12] in a line: BSK_4H_Eotaxin3: BioMAP Diversity Plus: 4H Assay for Eotaxin 3 Biomarker Activity (AID 2283000).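 Also: CCL26 protein level quantified by ELISA in parallel with SRB cytotoxicity check.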 To be noted: primary human endothelial cells (HUVEC); actives raise or lower the signal. Put shortly:
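Chemicals were added to human umbilical vein endothelium cultures, and Eotaxin-3 was quantified by ELISA at 24 h. Values were derived by bidirectional fitting with DMSO serving as negative control and activity baseline.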

Assay [13] addresses human Peroxisome Proliferator-activated Receptor delta (PPARd), PPARD (gene 5467) (UniProt Q03181). Nature of the assay: ATG_PPARd_TRANS: Attagene TRANS-FACTORIAL HepG2 Assay for human Peroxisome Proliferator-activated Receptor delta (PPARd) (AID 2283002; active = hit-call score of the fitted dose curve at least 0.9, where 1 is the maximum). A digest of the protocol: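 Read-out is induced reporter mRNA, quantified by RT-PCR with fluorescent labelling and capillary electrophoresis after 24 h dosing. Cells are HepG2 transiently carrying multiple GAL4-UAS reporter units driven by exogenous NR-GAL4 chimeras; DMSO serves as baseline.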

Read-out in assay [14]: Intercellular Adhesion Molecule 1 (ICAM1), ICAM1 (gene 3383)
Nature of the assay: BSK_3C_ICAM1: BioMAP Diversity Plus: 3C Assay for Intercellular Adhesion Molecule 1 (ICAM1) Biomarker Activity (AID 2283003). To be noted: primary human endothelial cells (HUVEC); actives raise or lower the signal. Put shortly: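 HUVEC primary cells stimulated under 3C conditions; ICAM1 measured by ELISA 24 h after compound dosing. Curves fitted bidirectionally against the DMSO baseline. Overt cytotoxicity checked by SRB staining of parallel cultures.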

The nature of assay [15]: BSK_3C_Proliferation: Cell Proliferation Assessment in the BioMAP Diversity Plus: 3C Assay (AID 2283006). The following applies: primary human endothelial cells (HUVEC). Put shortly: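 Subconfluent HUVEC (3C system) cultured with chemical; relative cell number read at 48 h by sulforhodamine B total-protein staining (0.1% SRB after 10% TCA fixation, 560 nm). Bidirectional fit relative to DMSO.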

Assay [16] has as its target human RAR-related Orphan Receptor beta (RORb), RORB (gene 6096) (UniProt Q92753). Briefly: ATG_RORb_TRANS: Attagene TRANS-FACTORIAL HepG2 Assay for human RAR-related Orphan Receptor beta (RORb) (AID 2283010; active = hit-call score of the fitted dose curve at least 0.9, where 1 is the maximum). Put shortly:
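HepG2 cells transiently transfected with GAL4-UAS reporter units expressing chimeric NR-Gal4 protein; reporter mRNA measured 24 h after dosing by RT-PCR, 6-FAM labelling and capillary electrophoresis. Gain-of-signal fitted relative to DMSO baseline.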

Assay [17] has as its target human Retinoic Acid Receptor gamma (RARg), RARG (gene 5916) (UniProt P13631). Nature of the assay: ATG_RARg_TRANS: Attagene TRANS-FACTORIAL HepG2 Assay for human Retinoic Acid Receptor gamma (RARg) (AID 2283009; active = hit-call score of the fitted dose curve at least 0.9, where 1 is the maximum). A digest of the protocol:
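HepG2 transiently transfected with GAL4-UAS reporter units and chimeric NR-Gal4 constructs; 24 h compound exposure. Reporter mRNA quantified by RT-PCR, FAM labeling, HpaI digestion and capillary electrophoresis; gain-of-signal versus DMSO.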

Results filed as inconclusive are left out. Active and inactive are the calls of the source. The calls were made as follows, unless noted: active = hit-call score of the fitted dose curve at least 0.9, where 1 is the maximum; inactive = score below 0.9.

Myc proto-oncogene protein (Homo sapiens), sequence (P01106 whole entry, looked up, the tested form may be a part): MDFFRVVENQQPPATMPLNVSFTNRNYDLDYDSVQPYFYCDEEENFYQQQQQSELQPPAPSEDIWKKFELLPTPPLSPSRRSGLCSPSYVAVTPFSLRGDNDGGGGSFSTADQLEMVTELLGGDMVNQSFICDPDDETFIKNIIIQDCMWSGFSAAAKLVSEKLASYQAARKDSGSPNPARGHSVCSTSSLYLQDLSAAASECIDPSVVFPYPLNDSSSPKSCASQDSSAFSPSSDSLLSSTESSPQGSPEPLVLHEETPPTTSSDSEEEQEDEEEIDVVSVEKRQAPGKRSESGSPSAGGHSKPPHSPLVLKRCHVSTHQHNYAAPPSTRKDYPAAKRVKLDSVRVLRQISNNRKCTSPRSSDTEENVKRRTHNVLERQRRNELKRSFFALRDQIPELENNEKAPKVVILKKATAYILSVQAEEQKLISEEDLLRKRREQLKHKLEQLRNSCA
human RAR-related Orphan Receptor beta (RORb), RORB (gene 6096), sequence (Q92753 whole entry, looked up, the tested form may be a part): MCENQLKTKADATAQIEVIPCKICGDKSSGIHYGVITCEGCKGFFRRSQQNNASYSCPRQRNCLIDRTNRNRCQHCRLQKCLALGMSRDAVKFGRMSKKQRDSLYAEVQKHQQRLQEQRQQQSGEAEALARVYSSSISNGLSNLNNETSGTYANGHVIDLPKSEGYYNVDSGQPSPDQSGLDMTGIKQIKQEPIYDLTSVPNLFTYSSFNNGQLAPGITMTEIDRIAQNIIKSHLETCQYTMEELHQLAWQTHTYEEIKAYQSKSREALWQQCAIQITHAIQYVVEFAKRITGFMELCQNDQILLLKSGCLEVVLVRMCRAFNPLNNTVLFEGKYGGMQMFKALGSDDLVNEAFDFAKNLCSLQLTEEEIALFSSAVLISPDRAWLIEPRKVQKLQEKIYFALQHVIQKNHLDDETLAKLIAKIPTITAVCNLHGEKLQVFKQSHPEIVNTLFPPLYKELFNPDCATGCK
Peroxisome proliferator-activated receptor gamma (Homo sapiens), sequence (P37231 whole entry, looked up, the tested form may be a part): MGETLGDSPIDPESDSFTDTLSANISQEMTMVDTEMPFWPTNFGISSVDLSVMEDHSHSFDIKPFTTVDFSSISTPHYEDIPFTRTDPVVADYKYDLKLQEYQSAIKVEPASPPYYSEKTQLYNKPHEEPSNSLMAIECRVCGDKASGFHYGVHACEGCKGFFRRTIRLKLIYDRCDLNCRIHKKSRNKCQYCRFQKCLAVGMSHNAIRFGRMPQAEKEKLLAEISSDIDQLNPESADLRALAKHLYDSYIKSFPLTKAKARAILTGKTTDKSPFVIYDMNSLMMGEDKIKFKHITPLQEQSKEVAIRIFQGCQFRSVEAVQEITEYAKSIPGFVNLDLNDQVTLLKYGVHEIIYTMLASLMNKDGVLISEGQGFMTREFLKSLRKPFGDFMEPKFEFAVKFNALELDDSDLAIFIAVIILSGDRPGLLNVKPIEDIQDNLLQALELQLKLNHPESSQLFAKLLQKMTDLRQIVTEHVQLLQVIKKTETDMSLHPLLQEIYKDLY
human Peroxisome Proliferator-activated Receptor delta (PPARd), PPARD (gene 5467), sequence (Q03181 whole entry, looked up, the tested form may be a part): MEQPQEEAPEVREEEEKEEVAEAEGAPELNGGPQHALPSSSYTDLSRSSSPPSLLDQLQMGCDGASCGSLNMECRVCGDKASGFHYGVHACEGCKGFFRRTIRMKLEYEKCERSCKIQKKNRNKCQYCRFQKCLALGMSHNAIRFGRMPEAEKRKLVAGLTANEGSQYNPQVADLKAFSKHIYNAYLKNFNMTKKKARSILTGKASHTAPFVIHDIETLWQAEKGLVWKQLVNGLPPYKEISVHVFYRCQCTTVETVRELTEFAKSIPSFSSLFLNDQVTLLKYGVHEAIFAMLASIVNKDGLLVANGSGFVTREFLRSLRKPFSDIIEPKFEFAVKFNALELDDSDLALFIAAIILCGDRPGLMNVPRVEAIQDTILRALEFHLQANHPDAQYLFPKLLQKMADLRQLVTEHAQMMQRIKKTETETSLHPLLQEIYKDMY
Nuclear receptor subfamily 1 group I member 2 (Homo sapiens), sequence (O75469 whole entry, looked up, the tested form may be a part): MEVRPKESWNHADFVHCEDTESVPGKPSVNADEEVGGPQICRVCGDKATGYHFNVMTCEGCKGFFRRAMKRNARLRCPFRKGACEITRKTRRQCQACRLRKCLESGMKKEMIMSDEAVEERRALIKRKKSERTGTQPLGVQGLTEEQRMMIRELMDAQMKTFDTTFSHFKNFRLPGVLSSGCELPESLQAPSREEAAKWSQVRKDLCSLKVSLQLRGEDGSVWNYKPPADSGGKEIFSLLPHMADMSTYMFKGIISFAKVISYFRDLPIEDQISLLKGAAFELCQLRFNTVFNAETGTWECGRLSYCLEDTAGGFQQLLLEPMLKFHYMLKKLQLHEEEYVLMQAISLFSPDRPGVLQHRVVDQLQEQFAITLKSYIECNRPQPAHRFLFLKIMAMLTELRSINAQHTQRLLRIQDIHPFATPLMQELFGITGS
Cellular tumor antigen p53 (Homo sapiens), sequence (P04637 whole entry, looked up): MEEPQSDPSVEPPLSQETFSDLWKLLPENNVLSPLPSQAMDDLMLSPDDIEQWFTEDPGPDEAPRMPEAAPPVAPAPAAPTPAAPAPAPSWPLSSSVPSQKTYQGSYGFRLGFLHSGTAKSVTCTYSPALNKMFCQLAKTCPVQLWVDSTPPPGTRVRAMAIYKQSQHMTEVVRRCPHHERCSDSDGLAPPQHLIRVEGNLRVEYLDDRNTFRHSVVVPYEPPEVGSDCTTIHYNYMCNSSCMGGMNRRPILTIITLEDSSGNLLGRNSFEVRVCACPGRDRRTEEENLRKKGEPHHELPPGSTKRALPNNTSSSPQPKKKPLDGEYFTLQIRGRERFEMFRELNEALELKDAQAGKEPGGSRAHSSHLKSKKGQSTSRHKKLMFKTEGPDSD
human Retinoic Acid Receptor gamma (RARg), RARG (gene 5916), sequence (P13631 whole entry, looked up, the tested form may be a part): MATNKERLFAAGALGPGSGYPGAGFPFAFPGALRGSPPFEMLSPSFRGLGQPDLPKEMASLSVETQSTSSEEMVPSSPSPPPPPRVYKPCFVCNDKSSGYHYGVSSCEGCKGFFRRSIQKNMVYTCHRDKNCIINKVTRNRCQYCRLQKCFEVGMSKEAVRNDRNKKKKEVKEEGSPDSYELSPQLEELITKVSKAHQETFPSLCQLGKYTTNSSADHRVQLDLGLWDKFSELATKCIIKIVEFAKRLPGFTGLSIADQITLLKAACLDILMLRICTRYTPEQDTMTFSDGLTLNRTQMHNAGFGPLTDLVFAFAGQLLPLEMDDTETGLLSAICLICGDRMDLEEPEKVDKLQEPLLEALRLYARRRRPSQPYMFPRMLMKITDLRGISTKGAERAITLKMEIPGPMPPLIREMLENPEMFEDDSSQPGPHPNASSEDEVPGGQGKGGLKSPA

Take `COc1ccc(OC)c(OC)c1`: the compound was called inactive in assay [1], in [2], in assay [3], in assay [4], in assay [5] and in assay [6]. Also, the outcome in assay [7], in [8] and in assay [9] was inactive.
Regarding `CCC(=O)OCc1ccccc1`, the compound was called inactive in [1], in assay [2], in [3], in assay [4], in assay [5] and in [10]. The result in assay [11], in assay [12], in assay [13], in assay [14], in assay [15] and in [8] was inactive. Moreover, the result in assay [16] and in assay [9] was inactive.
Regarding `O=C(O)c1cccc(C(F)(F)F)c1`, the outcome in assay [1], in assay [2], in [3], in [4], in [5] and in [6] was inactive. In addition, the outcome in [7] was inactive.
For `CC(=O)OCc1ccc2c(c1)OCO2`, the compound was called inactive in [1], in assay [2], in assay [3], in [4], in assay [5] and in assay [6]. For the same compound, the call in [8], in assay [16] and in assay [9] was inactive.
Take `COC(=O)c1ccc(C)cc1`: the call in assay [1], in [2], in assay [3], in assay [4], in [5] and in [10] was inactive. Further, the outcome in assay [11], in assay [12], in [14] and in assay [16] was inactive. In addition, the AC50 in assay [8] was 9.06 µM (active).
Take `CC(C)C[C@H]1C(=O)N2CCC[C@H]2[C@]2(O)O[C@](NC(=O)[C@@H]3C=C4c5cccc6[nH]c(Br)c(c56)C[C@H]4N(C)C3)(C(C)C)C(=O)N12`: the AC50 was 3.81 µM (active) in assay [1], 3.7 µM (active) in [3] and 0.505 µM (active) in [8]. For the same compound, the compound was called inactive in assay [2], in assay [4], in [6], in [7], in assay [17] and in assay [9].
As to `CCCOCC(C)O` (stereo unspecified), the call in assay [1], in assay [2], in [3], in assay [4], in assay [13] and in assay [7] was inactive. Also, the compound was called inactive in assay [8] and in [16].
Consider `COc1ccnc(CS(=O)c2nc3cc(OC(F)F)ccc3[nH]2)c1OC` (stereo unspecified), for which the outcome in [1], in [2], in assay [4], in assay [13], in [7] and in assay [8] was inactive. Moreover, the call in assay [16] and in [9] was inactive. In addition, the AC50 in assay [3] was 59.4 µM (active).

For orientation: AC50 means the midpoint of the concentration-response curve, whichever way the signal moves.
